Results filed as inconclusive are left out. Calls of active or inactive are those of the source. Calls follow the shape of the dose curve; as a rule, active = well fitted cell-killing curve with a large enough effect in the repeat runs; inconclusive = weak or mixed curves, or effect the other way; inactive = flat fitted curve, though single readings scatter. Where a SMILES comes first, the peptide text is derived from it.
Assay: qHTS assay to identify small molecule agonists of the sonic hedgehog signaling (Shh) pathway - cell viability counter screen (AID 1259366); also: nearly all actives have a fitted effect of over 50% in size
Settings: NIH/3T3 Gli1-Luc viability, CellTiter-Fluor, 24 h; series mostly up to 92.4 µM
Excerpt: National Center for Advancing Translational Sciences [NCATS]
NIH Chemical Genomics Center [NCGC]
U.S. Environmental Protection Agency [EPA]
National Institutes of Environmental Health Sciences [NIEHS]
National Toxicology Program [NTP]
U.S. Food and Drug Administration [FDA]
The sonic hedgehog (Shh) pathway is essential for normal embryonic development. Dysregulation of the Shh pathway can cause severe developmental defects in organs. Therefore chemicals that interfere with the pathway are potential developmental toxicants. A cell line designated 3T3Gli1-Luc (DMB/OARSA/CFSAN/FDA, Laurel, MD), a NIH/3T3 derived clone containing stably integrated Gli1-Luc reporter is used to detect chemical interference of the Shh pathway, by changes in the expression of the firefly Luc gene under the control of the Gli1 transcriptional response element. This cell line was used to screen Tox21 libraries for identifying and prioritizing the potential developmental toxicants that interfere Shh pathway. The cytotoxicity of the compounds was tested in parallel by measuring the cell viability using CellTiter-Fluor assay system (Promega, Madison, WI) in the same wells.
Tox21 Assay Protocol Summary:
3T3 Gli1-Luc cells were dispensed at 2,000 per well in 5uL of culture medium into white solid bottom 1536-well plates (Greiner Bio-One, Monroe, NC) using a Multidrop Combi (Thermo Scientific, Waltham, MA) dispenser. The assay plates were incubated at 37 C and 5% CO2 for 4hr, and then 23nL of compounds dissolved in DMSO and positive control were transferred using a Pintool station (Wako, San Diego, CA). The assay plates were incubated at 37C and 5% CO2 for 24hr. For viability read, after 23hr of compound treatment, 1uL of CellTiter-Fluor reagent (Promega Corporation, Madison, WI) was added to each well of the assay plates using Flying Reagent Dispenser (FRD, Aurora Discovery, San Diego, CA) and incubated the assay plates at 37C for 1hr. The fluorescence signal was quantified using a ViewLux plate reader (Perkin Elmer, Shelton, CT).
With C/C(=C1\CCOC(=O)S1)N(C=O)Cc1cnc(C)nc1N the outcome was “inactive”.
In the case of CCCCCCCCCCCCCCC(=O)NC(CO)CCCCCCCCCCCCCC (stereo not given), the outcome is reported as “inactive”.
For O=NN(CCCl)C(=O)NC1CCCCC1, the outcome was “inactive”.
With CC(O)CC(C)O (stereo not given) the outcome was “inactive”.
With CC(N)CCCC(C)(C)O (stereo not given) the outcome was “inactive”.
In the case of O=C(NCN1CCOCC1)c1cnccn1, the outcome is reported as “inactive”.
In the case of CC1(C)[C@H]2CC[C@](C)(C2)[C@H]1O, the outcome is reported as “inactive”.
In the case of Fc1ccccc1, the outcome is reported as “inactive”.
For CCC(C)C(C)=O (stereo not given), the outcome was “inactive”.
In the case of CO/N=C(/C(=O)N[C@@H]1C(=O)N2C(C(=O)[O-])=C(C[n+]3ccn4ncccc43)CS[C@H]12)c1nsc(N)n1, the outcome is reported as “inactive”.
In the case of O=Cc1cc2ccccc2o1, the outcome is reported as “inactive”.
With [O-][n+]1cccc(/C(Cl)=N/OC[C@@H](O)CN2CCCCC2)c1 the outcome was “inactive”.
With Cc1ccc(C)c([N+](=O)[O-])c1 the outcome was “inactive”.
In the case of CC(C)CO, the outcome is reported as “inactive”.
For CC1(C)O[C@H]2CC(=O)OC[C@]23[C@H]2CC[C@@]4(C)[C@H](c5ccoc5)OC(=O)[C@H]5O[C@]54[C@]2(C)C(=O)C[C@@H]13, the outcome was “inactive”.
With CCCCOCC(C)O (stereo not given) the outcome was “inactive”.
With C=C(C)[C@@H]1CC=C(C)C(=O)C1 the outcome was “inactive”.
With C=CCOC(=O)CCCCCC the outcome was “inactive”.
In the case of CCCCCCCCCCCCCCCCCC#N, the outcome is reported as “inactive”.
For OC1(c2ccc(Cl)cc2)CCNCC1, the outcome was “inactive”.
For CCCC(=O)Nc1ccc(OCC(O)CNC(C)C)c(C(C)=O)c1 (stereo not given), the outcome was “inactive”.
With CCOC(=O)CC1(C)OCC(C)O1 (stereo not given) the outcome was “inactive”.
In the case of CCC/C=C(\C=O)CC, the outcome is reported as “inactive”.
With CC1=C(O)C(=O)C(C)O1 (stereo not given) the outcome was “inactive”.
With CCCCC1CCC(O)CC1 (stereo not given) the outcome was “inactive”.
With Cc1ccc2c(c1)C(=O)c1ccccc1C2=O the outcome was “inactive”.
For C=Cc1ccc(C(C)(C)C)cc1, the outcome was “inactive”.
With CCn1cc(C(=O)O)c(=O)c2cnc(N3CCCC3)nc21 the viability change, negative = cytotoxic was -0.379% [at 8.39 µM] (inactive).
In the case of N[C@@H](CSCCCO)C(=O)O, the viability change, negative = cytotoxic is reported as -0.254% [at 19 µM] (inactive).
For C=CC(=O)OCC1CCCO1 (stereo not given), the outcome was “inactive”.
With CN(C)CCN(C)CCO the outcome was “inactive”.
In the case of OCC1CCC(CO)CC1 (stereo not given), the outcome is reported as “inactive”.
For O=C(Cn1ccnc1[N+](=O)[O-])NCc1ccccc1, the outcome was “inactive”.
For CCC(C(=O)OCCN1CCOC(c2ccccc2)C1C)c1ccccc1 (stereo not given), the outcome was “inactive”.
For CC(=O)N[C@@H](CO)C(=O)N[C@@H](CC(=O)O)C(=O)N[C@@H](CCCCN)C(=O)N1CCC[C@H]1C(=O)O (Ac-SDKP-OH), the outcome was “inactive”.
With O=C1CCCCO1 the outcome was “inactive”.
With C=C(C)C1CC=C(C)C(=O)C1 (stereo not given) the outcome was “inactive”.
With CC(C)C1OCCN1CCOC(=O)NCCCCCCNC(=O)OCCN1CCOC1C(C)C (stereo not given) the outcome was “inactive”.
For CCOc1cccc(N)c1, the outcome was “inactive”.
With CC1=C(C(=O)O)N2C(=O)[C@@H](NC(=O)[C@H](N)C3=CCC=CC3)[C@H]2SC1 the outcome was “inactive”.

From PubChem BioAssay (Tox21)
% is scaled to controls: 0 for no effect and ±100 for the full control effect.
